# Measurements: PubChem BioAssay
# Where “and” joins values, the source holds several entries; their conditions need not be identical. Equal values may be shown once. Results filed as inconclusive are left out. Calls of active or inactive are those of the source.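 How the source made its calls, unless noted: active means normalized viability below 100% at a tested concentration; inactive means the rest.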
# Legend:
# [1] = viability loss in pontine glioma line – cell-based, SU-DIPG-XIII, MIPE4.0, CellTiter-Glo, qHTS, dose response (AID 1347061; cut-off not given, nearly all actives have AC50 up to about 37 µM;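 further: cells exposed to compound for 48 hours before readout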); conditions: CellTiter-Glo ATP luminescence
# [2] = viability loss in pontine glioma line – cell-based, JHH-DIPG-1, MIPE4.0, CellTiter-Glo, qHTS, dose response (AID 1347062; cut-off not given, nearly all actives have AC50 up to about 27 µM;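 on AC50: cells exposed to compound for two days before readout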); conditions: JHH-DIPG-1 viability, CellTiter-Glo ATP luminescence
# [3] = viability loss in pontine glioma line – cell-based, SU-DIPG-XXV, MIPE5.0, CellTiter-Glo, qHTS, dose response (AID 1347065; cut-off not given, nearly all actives have AC50 up to about 26 µM;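 further: cells exposed to compound for 48 hours before ATP readout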); conditions: CellTiter-Glo ATP luminescence
# [4] = growth inhibition of DIPG cells – cell-based, MIPE4.0 library, CellTiter-Glo luminescence, qHTS (AID 1347066; cut-off not given, nearly all actives have AC50 up to about 30 µM;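 further: cells exposed to compound for 48 hours before readout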); conditions: SU-DIPG-VI viability, CellTiter-Glo ATP luminescence
# [5] = growth inhibition of DIPG cells – cell-based, MIPE5.0 library, qHTS (AID 1347068; cut-off not given, nearly all actives have IC50 up to about 30 µM); conditions: SU-DIPG-XXV viability
# [6] = compounds altering HSF1 focus formation in cells – imaging, Selleck Cancer Library (AID 1347162; in the data active means plate-normalised HSF1 focus index below about 0.46); conditions: human cells, HSF1 nuclear foci imaging, at 10 µM; SSMD: measured here: HSF1 foci SSMD mean; cell count: measured here: cell number; plate-normalised HSF1 focus index: stronger effect = lower value
# [7] = growth inhibition, single agent or in combination, cell-based, chromothripsis tumors, cisplatin or BGB combos (AID 1671449; in the data active means inhibition above about 80%;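 further: cells exposed for 96 hours; 0% = vehicle DMSO and 100% = killing by high DMSO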); conditions: LFS_MB_P medulloblastoma cells
# [8] = growth inhibition, single agent and combos, cell-based, chromothripsis tumors, cisplatin or BGB combos (AID 1671450; in the data active means inhibition above about 80%;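 further: cells exposed to compound for four days; 0% = vehicle DMSO and 100% = cell killing by high DMSO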); conditions: HDN33 neuroblastoma cells, stronger effect = higher value
# [9] = growth inhibition, single agents and combos, ICB984, cell-based, cisplatin or BGB combos, synergistic combos for chromothripsis tumors (AID 1671451; call rule not given here;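 further: cells exposed for 96 hours before readout; 0% = vehicle DMSO and 100% = killing by high DMSO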); conditions: ICB984 medulloblastoma cells, drug combinations, stronger effect = higher value
# [10] = growth inhibition, single agents and combos, HTB85, cell-based, BGB or cisplatin IC20 combos, synergistic combos for chromothripsis tumors (AID 1671453; in the data active means inhibition above about 80%;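 further: cells exposed for 96 hours before readout; 0% = vehicle DMSO and 100% = high DMSO killing control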); conditions: HTB85 osteosarcoma cells, drug combinations, stronger effect = higher value
# [11] = growth inhibition, MDA-MB-436, cell-based, BGB or cisplatin combos, synergistic combos for chromothripsis tumors (AID 1671458; call rule not given here;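 further: cells exposed for 96 hours; 0% = vehicle DMSO and 100% = killing by high DMSO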); conditions: MDA-MB-436 breast carcinoma growth inhibition, drug combinations, stronger effect = higher value
# [12] = BT084 cell growth, single and combined drugs, ICGC_MB145, cisplatin and BGB IC40 combos (AID 1671461; in the data active means inhibition above about 80%;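 further: cells exposed to drugs for 96 hours; 0% = vehicle DMSO and 100% = high DMSO full killing control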); conditions: BT084 medulloblastoma cells, drug combinations, stronger effect = higher value
# [13] = RCMB18 cell growth, single agent and combined, cisplatin and BGB IC40 combos (AID 1671462; in the data active means inhibition above about 80%;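 further: cells exposed to compound for four days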); conditions: RCMB18 medulloblastoma cells, stronger effect = higher value
# [14] = CRL1545 cell growth, single agent and combined, cisplatin and BGB IC20 combos (AID 1671464; in the data active means inhibition above about 80%;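 further: cells exposed to compound for 96 hours before readout; 0% = vehicle DMSO and 100% = high DMSO killing control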); conditions: CRL1545 osteosarcoma cells, stronger effect = higher value
# [15] = JHH-DIPG-1 glioma cell viability, MIPE5.0 library, CellTiter-Glo luminescence, qHTS (AID 1347067; cut-off not given, nearly all actives have AC50 up to about 26 µM;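 further: cells exposed to compound for 48 hours before readout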); conditions: JHH-DIPG-1 glioma viability, CellTiter-Glo ATP luminescence
# [16] = viability loss with induced miR-34 in A549 – imaging, A549 dox-inducible miR-34, nuclei and caspase counts, primary screen (AID 1347080;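 active means compounds whose cell count with miR-34 switched on is under 0.7 times the count with it off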); conditions: A549 miR-34 inducible, Hoechst nuclei count, 48 h
# [17] = viability loss in pontine glioma line – cell-based, SU-DIPG-XIII, MIPE5.0, CellTiter-Glo, qHTS, dose response (AID 1347064; cut-off not given, nearly all actives have AC50 up to about 23 µM); conditions: CellTiter-Glo ATP luminescence
# [18] = MELAS cybrid and Rieske KO viability enhancers – cell-based, MELAS cybrids, Rieske KO mouse fibroblasts, CellTiter-Glo, primary screen (AID 1508586;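 active means mean z-score across replicates of 1.96 or higher in either the MELAS or the Rieske mutant cell line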;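 further: z relative to plate mean and SD of compound and empty wells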); conditions: low glucose
# [19] = drug combination growth inhibition, ovarian cancer – cell-based, oncology-focused library, rucaparib conditional, profiling panel (AID 1508598); conditions: patient-derived ovarian cancer cells, CellTiter-Glo viability, 144 h, stronger effect = lower value
# [20] = measured here: with BGB IC20 combination, at 0.5 µM
# [21] = measured here: with cisplatin IC20 combination, at 0.5 µM
# [22] = stronger effect = lower value, cell number ratio, induced over uninduced
# [23] = measured here: relative caspase fold change +Dox/-Dox
# [24] = measured here: total cells with miR-34 induction, stronger effect = lower value
# [25] = measured here: total cells without miR-34 induction
structure (smiles),measurement,setting,value
COc1cc2ncnc(-n3nc(-c4ccccn4)nc3N)c2cc1OC,AC50,[1],23.5 µM (active)
same,AC50,[2],18.7 µM (active)
same,AC50,[3],10.5 µM (active)
same,outcome,[4],inactive
same,outcome,[5],inactive
same,SSMD,[6],1.68
same,cell count,[6],7810
same,plate-normalised HSF1 focus index,[6],1.06 (inactive)
same,inhibition,"[7]; at 0.5 µM, stronger effect = higher value",-19.6% (inactive)
same,inhibition,"[7]; measured here: combination with BGB IC20, at 0.005 µM",-6.46%
same,inhibition,"[7]; measured here: combination with BGB IC40, at 0.005 µM",-12%
same,inhibition,"[7]; measured here: combination with BGB IC40, at 0.05 µM",-14.8%
same,inhibition,"[7]; measured here: combination with cisplatin, at 0.5 µM, stronger effect = higher value",-28.9%
same,inhibition,"[7]; measured here: combination with cisplatin, at 5 µM, stronger effect = higher value",3.9%
same,inhibition,"[8]; BGB combo, at 5 µM",-0.513%
same,inhibition,[8]; at 0.5 µM,-39.2% (inactive)
same,inhibition,"[8]; cisplatin combo, at 5 µM",11.6%
same,inhibition,[8]; [20],-47.1%
same,inhibition,[8]; [21],-45.4%
same,inhibition,"[8]; single agent, at 5 µM",27.9%
same,inhibition,"[9]; BGB IC20 combo, at 0.005 µM",8.82%
same,inhibition,"[9]; BGB IC40 combo, at 0.005 µM",-28.2%
same,inhibition,"[9]; BGB IC40 combo, at 0.05 µM",-13.5%
same,inhibition,[9]; at 0.5 µM,-27.7% (inactive)
same,inhibition,"[9]; cisplatin combo, at 0.05 µM",-18%
same,inhibition,"[9]; cisplatin combo, at 0.5 µM",-47.4%
same,inhibition,"[9]; cisplatin combo, at 5 µM",-33.3%
same,inhibition,"[9]; measured here: 5 uM single agent, at 5 µM",-7.48%
same,inhibition,[10]; at 0.5 µM,-23% (inactive)
same,inhibition,"[10]; measured here: with BGB IC20, at 0.5 µM",-35.6%
same,inhibition,"[10]; measured here: with BGB IC20, at 5 µM",15.3%
same,inhibition,"[10]; measured here: with cisplatin IC20, at 0.5 µM",-19.3%
same,inhibition,"[10]; measured here: with cisplatin IC20, at 5 µM",25.5%
same,inhibition,"[10]; single agent, at 5 µM",39.7%
same,inhibition,[11]; at 0.5 µM,-17.5% (inactive)
same,inhibition,"[11]; measured here: BGB combination, at 0.5 µM",-21.1%
same,inhibition,"[11]; measured here: BGB combination, at 5 µM",-18.6%
same,inhibition,"[11]; measured here: cisplatin combination, at 0.5 µM",-13.3%
same,inhibition,"[11]; measured here: cisplatin combination, at 5 µM",-24.4%
same,inhibition,[12]; at 0.5 µM,0.0685% (inactive)
same,inhibition,"[12]; cisplatin combination, at 0.5 µM",7.09%
same,inhibition,"[12]; cisplatin combination, at 5 µM",63.7%
same,inhibition,"[12]; measured here: BGB IC40 combination 0.05 uM, at 0.05 µM",69%
same,inhibition,"[12]; single agent, at 5 µM",13.7%
same,inhibition,[13]; at 0.5 µM,-14.5% (inactive)
same,inhibition,"[13]; cisplatin combo, at 5 µM",36.5%
same,inhibition,"[13]; measured here: BGB IC40 combination, at 0.05 µM",-31.7%
same,inhibition,"[13]; measured here: combination with cisplatin, at 0.5 µM",-5.13%
same,inhibition,"[13]; single agent, at 5 µM",-24.7%
same,inhibition,[14]; at 0.5 µM,-59.7% (inactive)
same,inhibition,[14]; [20],-65.7%
same,inhibition,[14]; [21],-56.7%
same,inhibition,"[14]; single agent, at 0.05 µM",-35.9%
same,inhibition,"[14]; single agent, at 5 µM",-52.5%
O=C(NC[C@H]1CN(c2ccc(N3CCOCC3=O)cc2)C(=O)O1)c1ccc(Cl)s1,outcome,[1],inactive
same,outcome,[2],inactive
same,outcome,[4],inactive
same,outcome,[15],inactive
same,outcome,[5],inactive
OCc1ccc(-c2nn(Cc3ccccc3)c3ccccc23)o1,outcome,[1],inactive
same,outcome,[2],inactive
same,outcome,[4],inactive
same,AC50,[15],23.5 µM (active)
same,outcome,[5],inactive
same,fold change,[16]; [22],0.905 (inactive) and 0.927 (inactive) and 0.926 (inactive)
same,fold change,[16]; [23],1.2 and 0.954 and 0.941
same,cell count,[16]; [24],5070 and 1870 and 4400
same,cell count,[16]; [25],5600 and 2020 and 4750
C=C1c2cccc(O)c2C(O)=C2C(=O)[C@@]3(O)C(O)=C(C(N)=O)C(=O)[C@@H](N(C)C)[C@@H]3[C@@H](O)[C@H]12,outcome,[1],inactive
same,outcome,[2],inactive
same,outcome,[17],inactive
same,outcome,[3],inactive
same,outcome,[4],inactive
same,outcome,[5],inactive
Cc1cccc(Nc2nc(-c3ccncc3)cs2)c1,outcome,[1],inactive
same,AC50,[2],20.9 µM (active)
same,AC50,[3],20.9 µM (active)
same,outcome,[4],inactive
same,outcome,[5],inactive
same,fold change,[16]; [22],0.988 (inactive) and 0.935 (inactive)
same,fold change,[16]; [23],0.542 and 0.911
same,cell count,[16]; [24],4770 and 4650
same,cell count,[16]; [25],4820 and 4970
same,z-score,"[18]; MELAS cybrid survival, CellTiter-Glo 48 h, stronger effect = higher value",-0.247 (inactive)
same,z-score,"[18]; Rieske KO mouse fibroblast survival, CellTiter-Glo 72 h",1.01
same,viability,"[19]; at 0.000305 µM, OCI-C5x cells, with rucaparib 10 µM, 100% = cells with rucaparib alone",109% (inactive)
same,viability,"[19]; at 0.000305 µM, OCI-C5x cells, without rucaparib",111% (inactive)
same,viability,"[19]; at 0.000305 µM, OCI-P5x cells, with rucaparib 20 µM, 100% = cells with rucaparib alone",88.3% (active)
same,viability,"[19]; at 0.000305 µM, OCI-P5x cells, without rucaparib",86.6% (active)
same,viability,"[19]; at 0.00122 µM, OCI-C5x cells, with rucaparib 10 µM, 100% = cells with rucaparib alone",108% (inactive)
same,viability,"[19]; at 0.00122 µM, OCI-C5x cells, without rucaparib",108% (inactive)
same,viability,"[19]; at 0.00122 µM, OCI-P5x cells, with rucaparib 20 µM, 100% = cells with rucaparib alone",95.8% (active)
same,viability,"[19]; at 0.00122 µM, OCI-P5x cells, without rucaparib",93.7% (active)
same,viability,"[19]; at 0.00488 µM, OCI-C5x cells, with rucaparib 10 µM, 100% = cells with rucaparib alone",114% (inactive)
same,viability,"[19]; at 0.00488 µM, OCI-C5x cells, without rucaparib",106% (inactive)
same,viability,"[19]; at 0.00488 µM, OCI-P5x cells, with rucaparib 20 µM, 100% = cells with rucaparib alone",75.1% (active)
same,viability,"[19]; at 0.00488 µM, OCI-P5x cells, without rucaparib",94.9% (active)
same,viability,"[19]; at 0.0195 µM, OCI-C5x cells, with rucaparib 10 µM, 100% = cells with rucaparib alone",112% (inactive)
same,viability,"[19]; at 0.0195 µM, OCI-C5x cells, without rucaparib",112% (inactive)
same,viability,"[19]; at 0.0195 µM, OCI-P5x cells, with rucaparib 20 µM, 100% = cells with rucaparib alone",110% (inactive)
same,viability,"[19]; at 0.0195 µM, OCI-P5x cells, without rucaparib",89.5% (active)
same,viability,"[19]; at 0.0781 µM, OCI-C5x cells, with rucaparib 10 µM, 100% = cells with rucaparib alone",107% (inactive)
same,viability,"[19]; at 0.0781 µM, OCI-C5x cells, without rucaparib",108% (inactive)
same,viability,"[19]; at 0.0781 µM, OCI-P5x cells, with rucaparib 20 µM, 100% = cells with rucaparib alone",102% (inactive)
